Shown are actives, neighbours in structure and some others; about 2.3% of the full set was active somewhere.
GLS inhibitor: inhibitors of human glutaminase (GLS); O94925; GLS enzymatic activity, qHTS titration; Potency, µM (series often up to 45.5 µM), inactives show top-dose activity change, negative = inhibition, usual class: inhibitors; 0.21% of 410,000 active; further: on the % scale 0 is the no-effect control and ±100 the full control effect
Target sequence (O94925 whole entry, looked up): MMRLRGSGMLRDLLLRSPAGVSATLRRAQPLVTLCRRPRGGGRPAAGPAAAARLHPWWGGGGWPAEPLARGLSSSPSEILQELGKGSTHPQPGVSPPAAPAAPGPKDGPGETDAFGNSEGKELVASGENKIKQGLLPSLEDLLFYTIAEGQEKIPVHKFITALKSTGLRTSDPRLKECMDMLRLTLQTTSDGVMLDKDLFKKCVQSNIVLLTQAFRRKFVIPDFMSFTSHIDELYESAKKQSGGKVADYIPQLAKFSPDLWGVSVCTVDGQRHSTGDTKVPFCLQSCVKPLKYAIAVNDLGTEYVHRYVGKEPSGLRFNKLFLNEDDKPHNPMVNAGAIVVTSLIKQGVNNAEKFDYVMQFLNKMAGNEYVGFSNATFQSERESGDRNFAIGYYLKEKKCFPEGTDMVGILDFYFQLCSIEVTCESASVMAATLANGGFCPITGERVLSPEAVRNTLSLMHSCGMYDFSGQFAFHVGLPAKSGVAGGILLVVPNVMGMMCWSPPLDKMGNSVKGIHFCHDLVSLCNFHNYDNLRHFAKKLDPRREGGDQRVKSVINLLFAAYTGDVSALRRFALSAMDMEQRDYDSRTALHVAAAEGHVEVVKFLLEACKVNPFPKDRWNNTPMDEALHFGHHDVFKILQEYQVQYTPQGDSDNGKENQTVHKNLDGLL
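Coupled fluorescence readout: glutamate oxidase/HRP/Amplex Red detect glutamate formed by hKGA from L-glutamine (1 mM solution added). Buffer 45 mM KH2PO4 pH 8.2, 0.02% Tween-20; reads at t0 and 30 min RT.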
ALOX12 inh: ALOX12 (human) lipoxygenase inhibition | P18054 | purified 12hLO, xylenol orange hydroperoxide absorbance | Potency, µM (titrated, usually from 108 µM), without a hit: at the top dose activity change, negative = inhibition, most hits filed as inhibitors | 1.1% of 580,000 active; further: on the % scale 0 is the no-effect control and ±100 the full control effect
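Hydroperoxide product was detected by ferrous iron/xylenol orange as the 573 to 405 nm absorbance ratio. Arachidonic acid at 40 uM (final) was turned over for 30 min at room temperature by 150 nM human 12hLO, pH 7.0 Hepes buffer, after 15 min compound preincubation.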
PTHR1 ag: activates the human parathyroid hormone receptor PTHR1; Q03431; HEK293 GP2 PTHR1 cells, GloSensor cAMP luminescence, 1 h; Potency, µM (series often up to 115 µM), without a hit: at the highest dose activation, hits mostly activators; 0.075% of 410,000 active; AID 743266; further: nearly all actives have a fitted effect of over 55% in size
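HEK-293-derived GP2 cells expressing PTHR1 and a GloSensor cAMP reporter, 3,000/well, plated overnight, given luciferin plus IBMX (each 0.5 mM as added) for 1 h at 37 °C, then compound for 1 h at 37 °C. Luminescence was read after 15 min at room temperature.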
GRP78 ERSR act: inducers of ER stress response in human glioma cells. 0.02% of 420,000 active. Potency, µM, for inactives: at the highest dose activation, hits mostly activators. U87-MG GRP78 promoter luciferase reporter, 16 h; further: series mostly up to about 76 µM; % of control where 0% means no effect; nearly all actives have a fitted effect of over 35% in size
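Stably transfected U87-MG human glioma cells carrying a GRP78-based luminescent sensor were seeded at 1000 cells/well, pin-dosed with compounds and incubated 16 h. Luciferase reagent was then added, and end-point luminescence was read after 10 min at room temperature.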
GLP-1R agonist: agonists of human GLP-1 receptor | P43220 | HEK293 GLP-1R CRE-luciferase, luminescence, 4-6 h; cells express a hypersensitive GLP-1R form | Potency, µM (top dose mostly 45.6 µM), for the others: top-dose activation, usual class: activators | 0.007% of 380,000 active; further: % of control where 0% means no effect
GLP1R inv ag: GLP-1 receptor (human) inverse agonism; P43220; Potency, µM (highest dose often 38.3 µM), for inactives: at the top dose activity change, negative = inhibition, hits mostly inhibitors; HEK293 GLP-1R CRE-luciferase, luminescence, 24 h; GLP-1R form is constitutively active; 1.6% of 410,000 active; AID 624417; further: on the % scale 0 is the no-effect control and ±100 the full control effect; nearly all actives have a fitted effect of over 55% in size
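Inverse agonists were sought by their lowering of basal cAMP reporter luciferase output in HEK293 cells stably carrying constitutively active human GLP-1R, after 24 h compound treatment.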
The depositor's hits bear a star; i = inactive; ? = inconclusive; . = no result given; [ ] = remark or other dose. The call rests on the fitted dose curve; in most records, active means well fitted curve in the direction sought with a large enough effect; inconclusive means small, poorly fitted or top-dose-only effect, or another doubt; inactive means no such curve, though single readings can be large; an effect the other way counts as inactive or inconclusive. Potency means the concentration at half of the fitted maximal effect.

SMILES	GLS inhibitor	ALOX12 inh	PTHR1 ag	GRP78 ERSR act	GLP-1R agonist	GLP1R inv ag
COc1ccc(-c2nc3c(C#N)c[nH]n3c2NC2CCCCC2)cc1	13µM*	3%	i	2%	.	-26%
O=C1ON=C(c2ccccc2)/C1=C/c1ccc(OS(=O)(=O)c2ccccc2)cc1	?	18µM*	i	-1%	-1%	16%
Cc1ccc(OCC(=O)NC2CC(C)(C)NC(C)(C)C2)c(C)c1	3%	-6%	1%	-2%	-1%	?
Cc1cc(C)c(NC(=O)C2CCCN(C(=O)c3cnn(-c4ccccc4)c3-n3cccc3)C2)c(C)c1 (stereo unspecified)	2%	0%	0%	4%	.	?
Cc1ccc(/C=C/C(=O)OC(C)C(=O)c2ccc(C)c(C)c2)o1 (stereo unspecified)	.	6.3µM*	.	.	.	.
Cc1ccc(-c2nnc(SCC(=O)c3ccc4c(c3)NC(=O)CO4)o2)cc1C	.	9%	.	.	.	.
CC1=CC(C)C(COC(=O)C[N+]2(C)CCOCC2)C(C)C1 (stereo unspecified)	.	20µM*	.	.	.	.
COc1ccc(/C=C/C(=O)CC(O)(c2ccccc2)C(F)(F)F)cc1 (stereo unspecified)	11%	-12%	-20%[57.5 µM]	-15%	-3%	?
Cc1ccccc1-c1nc(C#N)c(NCCCN(C)C)o1	.	-4%	.	.	.	.
S=C(NCCSc1ccc(Cl)cc1)Nc1cccc(Cl)c1	.	35µM*	.	.	.	.
O=C(NCC1(c2ccccc2)CCCC1)c1ccc(S(=O)(=O)N2CCOCC2)cc1	.	-28%	.	.	.	.
CN(C)c1cccc(C(=O)Nc2cccc(F)c2)c1	41%	?	-4%	1%	0%	?
C[C@@H](NCc1cccc(Cl)c1)c1onc(-c2ccc(F)cc2)c1C(=O)O	.	28µM*	.	.	.	.
Clc1ccc(-c2cc3ccccn3c2)cc1	.	4µM*	.	.	.	.
Cc1ccc2nc(-c3ccc(Cl)cc3)cc(C(=O)NCc3ccncc3)c2c1	.	-4%	.	.	.	.
COc1ccccc1N1CCN(C(=O)COCC(=O)NCc2ccccc2)CC1	.	-5%	.	.	.	.
Oc1[nH]c2ccc(Br)cc2c1N=NC(=S)N1CCOCC1	-1%	40µM*	?	-13%	-3%	?
c1ccc(-c2ccc(-c3nc(-c4ccccn4)no3)cc2)cc1	-1%	2%	-17%[57.5 µM]	-14%	-12%	-11%
O=C(c1ccc(Br)o1)N(Cc1ccccc1)Cc1ccccc1	-4%	-6%	-43%	-1%	19%	10µM*
Cc1cc(C)c2nc(N(CCCN(C)C)C(=O)c3ccc4c(c3)CCCC4)sc2c1	-2%	?	i	-6%	-10%	4.5µM*
Cc1cccc(CNc2nc(-c3ccoc3)nc3ccccc23)c1	.	?	.	-3%	.	.
O=C(NCc1ccncc1)c1ccc2ccccc2n1	.	7%	.	.	.	.
CCN(c1ccccc1)S(=O)(=O)c1cc(C(=O)NCC(c2ccco2)N2CCCCC2)ccc1C (stereo unspecified)	13%	-23%	-19%	-5%	-20%	8.9µM*
O=C(O)c1cccnc1Sc1ccc(Cl)cc1	2%	-4%	50µM*	-5%	1%	-14%
COc1ccc(C(=O)NC(=S)NCc2ccccc2)cc1OC	0%	16µM*	-23%	-5%	29%	13%
SMILES	GLS inhibitor	ALOX12 inh	PTHR1 ag	GRP78 ERSR act	GLP-1R agonist	GLP1R inv ag
Cn1sc(NC(=O)c2cccc(Cl)c2)nc1=O	-3%	0%	-16%[57.5 µM]	9%	14%	0%
COc1ccc(/C=N\NC(=O)c2ccccc2)cc1COc1ccc(F)cc1	-9%	7%	-18%	-3%	-5%	7.9µM*
Nc1nc(N)c(N=Nc2ccc(S(N)(=O)=O)cc2)c(=O)[nH]1	-4%	40µM*	-16%	-3%	-1%	11%
CCOC(=O)c1ccc(Nc2ncnc3ccc(C)cc23)cc1	0%	9%	-1%	-1%	5%	?
O=C(COC(=O)c1cc2ccccc2[nH]1)Nc1ccc2ccccc2c1	.	-1%	.	.	.	.
CN(C)c1ccc(C(=O)Nc2cnc3ccccc3c2)cc1	.	40µM*	.	.	.	.
C[n+]1cn(/N=C/c2ccccc2)c2ccccc21	1%	?	-16%	-3%	4%	2%
CC(C)Cc1nn2c(=O)cc(CSc3nnc(-c4ccccc4F)o3)nc2s1	.	13%	.	.	.	.
COc1ccc(N(CC(=O)NCc2ccc(Cl)cc2)S(=O)(=O)c2c(C)nn(C)c2C)cc1	1%	40µM*	0%	-7%	2%	17%
COc1ccc(N(Cc2cccs2)C(=O)Nc2cccc(Cl)c2)cc1	5%	16µM*	-69%	-1%	.	10µM*
Cc1ccc(CN2CCCC(c3nn(-c4ccc(Cl)cc4)c(=O)[nH]3)C2)cc1 (stereo unspecified)	.	18µM*	.	.	.	.
Cc1cc(SCC(=O)Nc2ccccc2C)nc(C)n1	2%	4%	-7%[57.5 µM]	-2%	0%	0%
COc1ccc(S(=O)(=O)N2CCC(C)CC2)cc1N(C)S(=O)(=O)c1ccccc1	-2%	-4%	-33%	-1%	3%	10%
Cc1ccc2cccc(N=Cc3c(C)[nH]n(-c4ccccc4)c3=O)c2n1	5%	17%	-7%	-2%	20%	5.6µM*
CN(Cc1ccccc1)Cc1cc(=O)n2cc(Br)ccc2n1	.	-7%	.	.	.	.
CCc1c(C)nc(SCc2nc(-c3ccc(OC)cc3OC)oc2C)[nH]c1=O	.	1%	.	.	.	.
CCNC(=O)c1ccc2c(c1)nc1n2CCCCC1	-6%	-27%	-3%	-3%	.	-8%
Cc1ccc2cc(CN(Cc3ccc4c(c3)OCO4)Cc3nnnn3Cc3ccco3)c(=O)[nH]c2c1C	-9%	13µM*	-40%[57.5 µM]	-4%	12%	-45%
Cc1onc(-c2ccccc2Cl)c1C(=O)Nc1nc2c(s1)CCCC2	0%	?	-3%	4%	-7%	10µM*
COc1cc(NC(=O)CSc2ncnc3nc[nH]c23)cc(OC)c1	.	7%	.	.	.	.
COc1ccc(C2CC(=O)N3CN(C4CCCCC4)CSC3=C2C#N)cc1 (stereo unspecified)	10%	?	i	-2%	.	7%
CC(=O)c1ccc(O)cc1	.	-6%	.	.	.	.
COc1ccc(CN(C)Cc2cc(C)no2)cc1OC	.	0%	.	.	.	.
COc1cccc(C(=O)N2CCCC3(C2)NC(=O)N(Cc2ccc(C)cc2)C3=O)c1OC (stereo unspecified)	.	8%	.	.	.	.

Bioassay records: PubChem, National Center for Advancing Translational Sciences (NCATS)
